Outcome and AC50 data for 32 compounds are collected here from PubChem BioAssay (EPA / NIEHS).

Values joined by “and” are separate entries in the source; they are usually repeats but may differ in a detail not shown here. Equal entries are not always repeated. Results filed as inconclusive are left out. The source holds several records for some structures; these can differ, active in one and inactive in another. Active and inactive are the calls of the source. Rule for the calls: active = hit-call score of the fitted dose curve at least 0.9, where 1 is the maximum; inconclusive = response in the unintended direction; inactive = score below 0.9.

A short description of assay [1]: TOX21_p53_BLA_p2_viability: Viability Assessment in the Tox21 HCT-116 p53 Agonism Beta-lactamase Assay, Phase 2 (AID 2283591).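 Note: compound exposure lasted 16 h at 37 °C; actives lower the ATP signal meaning cytotoxicity.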 The gist of the method:
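Cytotoxicity readout: CellTiter-Glo ATP luminescence, 30 min at room temperature, after the beta-lactamase read. Cells were HCT116 exposed 16 h at 37C to compounds pin-transferred at 217-fold dilution from DMSO stocks.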

Assay [2] concerns the target Cellular tumor antigen p53 (Homo sapiens) (UniProt P04637). Briefly: TOX21_p53_BLA_p2_ratio: Tox21 HCT-116 p53 Agonism Beta-lactamase Assay, Ratio, Phase 2 (AID 2283592). The gist of the method: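 Cleaved-to-uncleaved substrate ratio (460 vs 530 nm) measured in HCT116 cells with an inducible beta-lactamase reporter linked to p53 activity. Compounds incubated 16 h at 37C before 2 h room-temperature CCF4-AM loading.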

Assay [3] can be described thus: TOX21_p53_BLA_p4_viability: Viability Assessment in the Tox21 HCT-116 p53 Agonism Beta-lactamase Assay, Phase 4 (AID 2283597).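 Note: hits lower the luminescence signal meaning cytotoxicity.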 The gist of the method:
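Viability is taken as cellular ATP: after 16 h compound exposure of HCT116 cells and a 2 h room-temperature CCF4-AM substrate step, CellTiter-Glo reagent is added and luminescence is measured 30 min later.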

The target of assay [4] is Cellular tumor antigen p53 (Homo sapiens) (UniProt P04637). In words: TOX21_p53_BLA_p5_ratio: Tox21 HCT-116 p53 Agonism Beta-lactamase Assay, Ratio, Phase 5 (AID 2283599). The method, boiled down:
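Beta-lactamase reporter ratio (blue 460 nm over green 530 nm, 405 nm excitation) after 2 h CCF4-AM loading, in HCT-116 cells exposed 16 h at 37 C to compounds pinned at 217-fold dilution. Increases relative to DMSO baseline scored.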

Assay [5] shares this target. In words: TOX21_p53_BLA_p3_ratio: Tox21 HCT-116 p53 Agonism Beta-lactamase Assay, Ratio, Phase 3 (AID 2283596). The method, boiled down:
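Cells were seeded at 4000/well, rested 5 h at 37C, then dosed with DMSO compound solutions (217-fold dilution) for 16 h. CCF4-AM substrate was loaded for 2 h at room temperature, and the 460/530 nm emission ratio was fitted for gain of signal versus DMSO.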

Assay [6] in a line: TOX21_p53_BLA_p5_viability: Viability Assessment in the Tox21 HCT-116 p53 Agonism Beta-lactamase Assay, Phase 5 (AID 2283600). The gist of the method:
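Viability is taken from cellular ATP content, measured by luciferase luminescence in the same wells after the beta-lactamase ratio read. Cells are seeded at 4000 per well and exposed to DMSO-dissolved compounds, diluted 217-fold, for 16 h.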

The target of assay [7] is Cellular tumor antigen p53 (Homo sapiens) (UniProt P04637). In words: TOX21_p53_BLA_p4_ratio: Tox21 HCT-116 p53 Agonism Beta-lactamase Assay, Ratio, Phase 4 (AID 2283601). The method, boiled down:
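Signal is the blue/green (460nm/530nm) ratio of cleaved versus uncleaved CCF4-AM substrate, read after 2 h substrate loading. Cells were HCT116 carrying the p53-responsive beta-lactamase reporter, dosed 16 h at 37C, 5% CO2; CellTiter-Glo measured in parallel.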

Assay [8] addresses PGR (gene 5241) (UniProt P06401). Briefly: TOX21_PR_BLA_Followup_Antagonist_ratio: Tox21 HEK293 Progesterone Receptor (PR) Antagonism Beta-lactamase Follow-Up Assay, Ratio (AID 2283934).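 Note: PR-UAS-bla HEK293T cells stimulated with 1 nM R5020 agonist for 16 hr.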 The method, boiled down:
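Measured in PR-UAS-bla HEK293T cells co-treated with compound and 1 nM promegestone for 16 hr; beta-lactamase ratio read after 2 h FRET substrate loading, with parallel CellTiter-Glo cytotoxicity.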

A short description of assay [9]: TOX21_PR_BLA_Followup_Agonist_viability: Viability Assessment in the Tox21 HEK293 Progesterone Receptor (PR) Agonism Beta-lactamase Follow-Up Assay (AID 2283935).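 Note: signal loss means lower viability so actives are cytotoxic.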 The method, boiled down:
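Viability is read as CellTiter-Glo luminescence, where loss of signal indicates cytotoxicity. The cells are PR-UAS-bla HEK293T given compounds for 16 hr at 37C and 5% CO2, in the same wells used for the bla readout.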

Assay [10] is described as follows: TOX21_PR_BLA_Followup_Antagonist_viability: Viability Assessment in the Tox21 HEK293 Progesterone Receptor (PR) Antagonism Beta-lactamase Follow-Up Assay (AID 2283936).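 Note: cells exposed to compound with R5020 agonist for 16 h; hits lower the luminescence signal meaning cytotoxicity.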 The gist of the method: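 PR-UAS-bla HEK293T cells in medium with 2% charcoal-stripped FBS were treated with compounds plus R5020 for 16 hr at 37C. After the beta-lactamase read, CellTiter-Glo was added to the same wells and luminescence read after 30 min at room temperature.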

Assay [11] is described as follows: TOX21_PR_LUC_Followup_Antagonist_viability: Viability Assessment in the Tox21 HEK293 Progesterone Receptor (PR) Antagonism Luciferase Follow-Up Assay (AID 2283940). The gist of the method: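 Loss of CellTiter-Glo ATP signal indicates cytotoxicity in HEK293-PR-A-luc cells grown in 10% charcoal-stripped FBS medium, seeded 3,000 per well and incubated 16 h with compound at 37C.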

The nature of assay [12]: TOX21_PR_LUC_Followup_Agonist_viability: Viability Assessment in the Tox21 HEK293 Progesterone Receptor (PR) Agonism Luciferase Follow-Up Assay (AID 2283941).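 Note: loss of signal means cytotoxicity so actives lower viability.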 The method, boiled down:
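Seeding: HEK293-PR-A-luc, 3,000 cells/well, 5 h at 37C. Treatment: compound in DMSO, 16 h, 37C. Read: CellTiter-Glo ATP luminescence, signal loss taken as lower viability.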

The target of assay [13] is Thyroid hormone receptor alpha (Rattus norvegicus) + Thyroid hormone receptor beta (Rattus norvegicus) (UniProt P18113+P63059). In words: TOX21_TR_LUC_GH3_Antagonist_Followup: Tox21 GH3 Thyroid Hormone Receptor Antagonism Luciferase Follow-Up Assay (AID 2283942). The method, boiled down: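 Loss of T3-driven (1.0 nM final) reporter activity in GH3 cells was read by ONE-Glo luminescence after 24 h incubation at 37C; 15-point compound series spanned 92 uM to 5nM final, 1,500 cells/well.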

Assay [14] has as its target THRB (gene 7068) (UniProt P10828). Briefly: TOX21_TRB_BLA_Antagonist_Followup_ratio: Tox21 Thyroid Hormone Receptor beta Antagonism Beta-lactamase (BLA) Follow-Up Assay, Ratio (AID 2283958). The gist of the method: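 Using charcoal-stripped 2% FBS medium, human TRβ-LBD/GAL4 reporter HEK293T cells received test compounds for 18 h. The endpoint is the cleaved-to-uncleaved substrate ratio (460/530 nm).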

Assay [15] shares this target. In words: TOX21_TRB_COA_Antagonist_Followup_ratio: Tox21 Thyroid Hormone Receptor beta Antagonism through Coactivator Recruitment Follow-Up Assay, Ratio (AID 2283967). The method, boiled down:
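Coactivator recruitment to the GST-tagged TRb ligand-binding domain (5.0 nM) was read as the 520/495 nm TR-FRET ratio, using 200 nM fluorescein SRC-2 peptide and 2 nM terbium anti-GST. Scaled between DMSO and T3 wells; loss of signal fitted.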

Assay [16] in a line: TOX21_p53_BLA_p3_viability: Viability Assessment in the Tox21 HCT-116 p53 Agonism Beta-lactamase Assay, Phase 3 (AID 2283593).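 Note: cells exposed to compound for 16 h before reading.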 The method, boiled down:
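Cellular ATP was quantified by CellTiter-Glo luminescence, read after 30 min at room temperature. Beforehand, HCT116 cells (4000/well) received compound 5 h post-seeding, 217-fold diluted from DMSO, then incubated 16 h at 37C.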

Cellular tumor antigen p53 (Homo sapiens), sequence (P04637 whole entry, looked up): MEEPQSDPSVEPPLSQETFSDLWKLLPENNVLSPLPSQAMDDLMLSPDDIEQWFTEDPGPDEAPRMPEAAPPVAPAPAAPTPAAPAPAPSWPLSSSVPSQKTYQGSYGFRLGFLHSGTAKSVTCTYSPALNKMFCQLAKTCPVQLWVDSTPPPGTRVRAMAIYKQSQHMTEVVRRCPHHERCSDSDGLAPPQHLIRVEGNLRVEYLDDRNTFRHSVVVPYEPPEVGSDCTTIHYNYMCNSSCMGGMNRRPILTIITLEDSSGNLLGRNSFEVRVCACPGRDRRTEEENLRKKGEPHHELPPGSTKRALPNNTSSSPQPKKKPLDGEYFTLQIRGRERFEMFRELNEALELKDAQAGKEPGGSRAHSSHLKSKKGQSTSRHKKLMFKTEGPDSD
PGR (gene 5241), sequence (P06401 whole entry, looked up): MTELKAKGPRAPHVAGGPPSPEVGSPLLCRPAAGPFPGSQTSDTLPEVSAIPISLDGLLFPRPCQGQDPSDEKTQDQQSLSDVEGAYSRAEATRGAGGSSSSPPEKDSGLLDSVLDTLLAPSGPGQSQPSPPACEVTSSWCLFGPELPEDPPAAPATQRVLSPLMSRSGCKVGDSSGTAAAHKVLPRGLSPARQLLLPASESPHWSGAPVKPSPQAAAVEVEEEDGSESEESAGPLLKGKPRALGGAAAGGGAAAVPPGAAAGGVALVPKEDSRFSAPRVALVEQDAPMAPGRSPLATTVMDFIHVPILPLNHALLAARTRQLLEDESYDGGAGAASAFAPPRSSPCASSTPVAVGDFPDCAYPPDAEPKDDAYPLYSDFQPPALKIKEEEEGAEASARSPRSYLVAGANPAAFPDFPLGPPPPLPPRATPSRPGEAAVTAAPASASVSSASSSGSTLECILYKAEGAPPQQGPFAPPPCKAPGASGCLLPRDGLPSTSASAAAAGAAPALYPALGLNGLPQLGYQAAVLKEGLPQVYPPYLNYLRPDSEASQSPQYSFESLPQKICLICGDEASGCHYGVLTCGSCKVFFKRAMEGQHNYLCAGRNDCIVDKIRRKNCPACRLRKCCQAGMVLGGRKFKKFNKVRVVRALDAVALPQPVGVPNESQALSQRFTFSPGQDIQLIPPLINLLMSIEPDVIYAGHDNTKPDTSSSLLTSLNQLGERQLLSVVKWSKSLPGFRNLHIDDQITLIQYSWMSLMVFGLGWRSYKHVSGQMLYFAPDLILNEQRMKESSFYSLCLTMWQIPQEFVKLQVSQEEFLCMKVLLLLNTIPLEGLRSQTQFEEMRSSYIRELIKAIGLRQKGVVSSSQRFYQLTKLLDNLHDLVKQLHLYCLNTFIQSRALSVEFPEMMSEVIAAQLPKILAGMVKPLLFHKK
THRB (gene 7068), sequence (P10828 whole entry, looked up, the tested form may be a part): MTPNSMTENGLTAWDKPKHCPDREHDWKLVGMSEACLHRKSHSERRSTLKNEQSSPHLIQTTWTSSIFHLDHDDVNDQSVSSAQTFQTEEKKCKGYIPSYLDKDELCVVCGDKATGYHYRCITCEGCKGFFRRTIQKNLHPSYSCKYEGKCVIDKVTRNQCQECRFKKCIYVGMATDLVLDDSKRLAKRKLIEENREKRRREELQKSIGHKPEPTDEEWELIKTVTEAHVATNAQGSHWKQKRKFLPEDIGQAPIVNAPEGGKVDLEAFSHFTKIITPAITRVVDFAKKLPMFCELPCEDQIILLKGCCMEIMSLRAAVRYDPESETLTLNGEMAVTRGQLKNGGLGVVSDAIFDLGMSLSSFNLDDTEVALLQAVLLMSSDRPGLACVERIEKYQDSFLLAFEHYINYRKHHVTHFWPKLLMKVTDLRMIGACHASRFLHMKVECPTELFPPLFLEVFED

Turning to `CCCN1CCC[C@@H]2Cc3nc(N)ncc3C[C@H]21`, the result in [1], in assay [2], in assay [3] and in [4] was inactive.
Consider `NCCOS(=O)(=O)O`, for which the outcome in [1], in assay [2], in [5], in assay [4], in assay [6] and in assay [7] was inactive.
As to `NCCCNCCCN`, the outcome in [1], in [2], in assay [3], in assay [4] and in [6] was inactive.
For `CC[C@H]1C[C@H]2[C@@H]3CCC4=CC(=O)CC[C@@H]4[C@H]3CC[C@]2(C)[C@H]1O`, the compound was classed as inactive in assay [1], in assay [2], in assay [5], in assay [3], in assay [6] and in [7]. Also, the result in [8], in [9], in assay [10], in assay [11], in assay [12] and in assay [13] was inactive. For the same compound, the outcome in assay [14] and in assay [15] was inactive.
With `CNC(=O)Oc1cc(C)c(N(C)C)c(C)c1`, the call in assay [1], in assay [2], in assay [5], in [4] and in [7] was inactive.
Consider `COC(=O)[C@@H]1[C@H]2CC[C@@H](C[C@H]1OC(=O)c1ccccc1)N2C`, for which the outcome in assay [1], in assay [2], in assay [3] and in [4] was inactive.
In the case of `CCCC(=O)Cl`, the result in [1], in [2], in [5], in assay [3] and in assay [6] was inactive.
Take `[2H]C([2H])([2H])[C@H](N)Cc1ccccc1`: the compound was classed as inactive in assay [1], in assay [2], in assay [5] and in [6].
For `CCOP(=S)(OCC)Oc1ncn(-c2ccccc2)n1`, the call in assay [1], in assay [2], in [5], in [3] and in assay [6] was inactive.
Turning to `C=CC(C)(CCC=C(C)C)OC(=O)c1ccccc1N` (centres undefined), the compound was classed as inactive in assay [1], in assay [2], in [5], in [4] and in assay [6].
Regarding `CC(Cc1ccccc1)NCCn1cnc2c1c(=O)n(C)c(=O)n2C` (centres undefined), the call in assay [1], in assay [2], in assay [5], in assay [4], in assay [6] and in [7] was inactive.
For the compound `O=C(O)/C=C/C(=O)O`, the compound was classed as inactive in assay [1], in assay [2], in assay [5], in assay [4] and in assay [7].
With `O=c1oc2ccccc2c(O)c1C1CCCc2ccccc21` (centres undefined), the compound was classed as inactive in assay [1], in assay [2], in assay [5], in [4] and in [6].
As to `Nc1c(Br)cc([N+](=O)[O-])cc1[N+](=O)[O-]`, the compound was classed as inactive in [1], in assay [2], in assay [5], in assay [3] and in [6].
Take `C=CCC1([C@@H](C)CCC)C(=O)NC(=O)NC1=O`: the compound was called inactive in assay [1], in [2], in assay [3], in [4] and in assay [6].
Take `Clc1ccc2c(c1)C(c1ccccc1)=NCc1nncn1-2`: the compound was classed as inactive in assay [1], in assay [2], in [5], in assay [6] and in assay [7].
As for `Clc1cc2c(cc1Cl)Oc1cc(Cl)c(Cl)cc1O2`, the call in assay [1], in assay [2], in assay [3] and in assay [4] was inactive.
For `CCC1(c2ccccc2)C(=O)NC(=O)N(C)C1=O` (centres undefined), the call in assay [1], in assay [2], in [5] and in assay [6] was inactive.
In the case of `NC1=NC(=O)C(c2ccccc2)O1` (centres undefined), the compound was called inactive in assay [1], in assay [2], in assay [5], in assay [6] and in assay [7].
`CC(C)NCC(O)c1ccc(N)c(C#N)c1` (centres undefined): the call in [1], in assay [2], in assay [5], in [4], in assay [6] and in assay [7] was inactive.
As to `c1ccc(OCC2CO2)cc1` (centres undefined), the outcome in assay [1], in assay [2], in assay [5], in [3] and in assay [7] was inactive.
Consider `COCCC#N`, for which the compound was classed as inactive in assay [1], in assay [2], in assay [5], in [3], in assay [6] and in assay [7].
In the case of `C=CCOC(C)=O`, the compound was classed as inactive in assay [1], in [2], in [5], in [4] and in assay [7].
`Cn1c(N)nc2c3cccnc3ccc21`: the outcome in assay [1], in assay [2], in [5], in [3], in assay [4] and in assay [7] was inactive.
On to `COc1ccc(C=O)cc1O`, for which the compound was called inactive in [1], in assay [2], in assay [5], in assay [4] and in assay [7].
As to `CCC1(CC)C(=O)NC(=O)N(C)C1=O`, the result in [1], in [2], in assay [3] and in [4] was inactive.
Turning to `OP(O)c1ccccc1`, the outcome in [1], in [2], in [5], in assay [4], in assay [6] and in assay [7] was inactive.
Regarding `C=CCSSCC=C`, the call in [1], in assay [2], in assay [3] and in [6] was inactive. The half-maximal activity concentration (AC50) – broadly, the concentration at which the activity in the assay is half-maximal – in assay [5] is 57.5 µM (active).
For the compound `C=CCN(C1=NCCN1)c1c(Cl)cccc1Cl`, the call in assay [1], in assay [2], in [5] and in assay [4] was inactive.
As to `CC(C)(C)NCC(O)c1ccccc1Cl` (centres undefined), the compound was called inactive in assay [1], in [2], in assay [5], in assay [4], in assay [6] and in assay [7].
Take `CN1CCN(C(=O)O[C@H]2c3nccnc3C(=O)N2c2ccc(Cl)cn2)CC1`: the result in assay [1], in assay [2], in assay [5], in [3], in [6] and in assay [7] was inactive.
With `C[C@]12C/C(=C/O)C(=O)C[C@@H]1CC[C@@H]1[C@@H]2CC[C@@]2(C)[C@H]1CC[C@]2(C)O`, the result in assay [1], in assay [16], in [5], in assay [4], in assay [6] and in assay [7] was inactive. The outcome in assay [8], in [9], in assay [10] and in assay [11] was inactive. The concentration at half-maximal activity (AC50) in assay [16] is 66.6 µM (active); in assay [3], 52.8 µM (active) and 34.6 µM (active); in assay [6], 71.4 µM (active); in assay [7] it was 42.4 µM (active).
